From PubChem BioAssay AID738 (SRMLSC, 2007)
Hit rate of the full screen: of about 98,000 compounds, about 4,900 (5%) were called active. This excerpt belongs to a sample that is enriched for actives. Values without a mark were called inactive. Cut-off read from the data, not from the text of the source: active = inhibition above about 30%; inactive = the rest.

Test: growth inhibition of yeast control strain, primary screen, counter-screen for post-Golgi transport modulator project (AID 738)
Details: efflux-deficient yeast background strain, growth absorbance A615, 16 h; at 10 µM; stronger effect = higher value
With `O=C(CSc1nnc(-c2ccccc2)o1)N1CCOCC1` the inhibition was 7.42%.
`O=C(O)CSCNC(=O)CC12CC3CC(CC(C3)C1)C2` gave an inhibition of 0.28%.
`COc1ccc(NC(=O)Nc2ccc3nsnc3c2)cc1` showed an inhibition of -5.25%.
Compound `Cc1cccc(NC(=S)N2CCC(c3nc4ccccc4s3)CC2)c1` has an inhibition of 10.4%.
In the case of `COc1ccc(N2CCN(Cc3cc(=O)oc4ccc5ccccc5c34)CC2)cc1`, the inhibition is reported as 31% (active).
For `Cn1cc(S(=O)(=O)N2CCN(c3ccc(F)cc3)CC2)c(=O)n(C)c1=O`, the inhibition was 3.87%.
Compound `Brc1ccc(/C=N/N2CCN(C3c4ccccc4-c4ccccc43)CC2)s1` has an inhibition of -3.33%.
Work on `C=C(C)Cn1c(N2CCCC2)nc2c1c(=O)[nH]c(=O)n2C` yielded an inhibition of 6.94%.
`CCn1c2ccccc2c2cc(NC(=O)C/C(C)=N/NC(=O)c3ccccc3N)ccc21` showed an inhibition of -1.98%.
`Cc1ccccc1-n1c(C)cc(/C=N/NC(=O)c2ccc(CN3CCOCC3)cc2)c1C` showed an inhibition of 7.99%.
`COc1ccccc1C(=O)NN1C(=O)C2C3C=CC(O3)C2C1=O` (configuration not stated) gave an inhibition of 3.54%.
In the case of `Cc1ccc(-c2ccnc3nc(Sc4ncc(C(F)(F)F)cc4Cl)nn23)cc1`, the inhibition is reported as 36.2% (active).
For `CCOC(=O)c1nn(-c2cccc(C)c2)cc1C(=O)c1ccccc1`, the inhibition was 12.9%.
`O=C(CN1CCN(S(=O)(=O)c2ccc3ccccc3c2)CC1)NC(=O)NC1CCCCC1` gave an inhibition of 19.7%.
Compound `Cc1nc(SCC(=O)c2ccccc2)c([N+](=O)[O-])[nH]1` has an inhibition of -2.62%.
With `O=C1c2cccc3cccc(c23)N1CN1CCN(c2ccccn2)CC1` the inhibition was 32.2% (active).
With `CC(C)CC(=O)N/C(N)=N/c1nc2ccccc2s1` the inhibition was 13.9%.
For `O=C(N/N=C/c1ccc(O)c(O)c1)C1c2ccccc2Oc2ccccc21`, the inhibition was 2.52%.
Compound `CCCCNC(=O)CSc1nc2ccc(NC(=O)CSc3nnc(COc4ccccc4C)n3C)cc2s1` has an inhibition of -0.61%.
For `CCOC(=O)C(=CNc1cccc(C)n1)C(=O)OCC`, the inhibition was -2.27%.
In the case of `O=S(=O)(/N=C(/Nc1ccccn1)c1ccccc1)c1ccc(Cl)cc1`, the inhibition is reported as 1.53%.
Compound `CN(C(=O)CSc1nc(C2CC2)nc2ccccc12)c1nc(-c2ccccc2)cs1` has an inhibition of 3.27%.
`Cc1ccc(CNC(=O)C2CC(=O)N(C3CCCCCCC3)C2)cc1` (configuration not stated) gave an inhibition of 11.5%.
Compound `CCOC(=O)c1[nH]c2ccc(OC)cc2c1NC(=O)CCN1CCN(Cc2ccccc2)CC1` has an inhibition of 1.92%.
Work on `O=C(CSCc1c(Cl)cccc1Cl)NN1C(=O)c2ccccc2C1=O` yielded an inhibition of 8.98%.
For `Cc1cccc(OCc2nnc(SCn3nnc4ccccc4c3=O)o2)c1`, the inhibition was 36.4% (active).
In the case of `O=C(C(c1ccccc1)c1ccccc1)N1CCN(CC(O)COc2ccccc2)CC1` (configuration not stated), the inhibition is reported as 9.41%.
Compound `Nc1nc(Br)c2ccccc2c1-c1ccc(F)cc1` has an inhibition of 11.8%.
`Cc1cc(C(=O)OCC(=O)Nc2ccc(F)c(F)c2)c(C)o1` gave an inhibition of 8.41%.
Work on `COc1cccc(-c2cc(C(=O)N/N=C/c3ccc(OC)c(COC(C)=O)c3)c3ccccc3n2)c1` yielded an inhibition of -0.83%.
Work on `CC(Oc1ccc(-c2ccccc2)c(F)c1)c1ccn(S(=O)(=O)c2cccc3ccccc23)n1` (configuration not stated) yielded an inhibition of 7.08%.
With `COc1cc(/C=C(/NC(=O)c2ccccc2)C(=O)Nc2cccc(O)c2)c([N+](=O)[O-])cc1OC` the inhibition was 15.7%.
For `O=C(Nc1ccccc1)c1nnsc1S(=O)(=O)c1ccc(Cl)cc1`, the inhibition was 97.8% (active).
`CCc1nc2oc3ccccc3c(=O)c2c(=O)n1Cc1ccc(OC)cc1` showed an inhibition of 11.8%.
With `CCOc1ccc(CNC(=O)C2CCC(=O)N2C2CCCC2)cc1OC` (configuration not stated) the inhibition was 13.3%.
With `CCOc1ccc(C(O)Cn2c(=N)n(CCN3CCCCC3)c3ccccc32)cc1` (configuration not stated) the inhibition was 7.31%.
Compound `CCOc1cc2[nH]c(=O)n(CCC(=O)NCc3ccc(OC)cc3)c(=O)c2cc1OCC` has an inhibition of -0.15%.
`COC(=O)c1cc(OC)ccc1-c1ccc(OC)cc1` showed an inhibition of 18.8%.
In the case of `COc1ccc(OCC(=O)NCCc2ccc(S(N)(=O)=O)cc2)cc1`, the inhibition is reported as -0.6%.
Work on `COc1ccc(CC(=O)Nc2ccc(-c3nnc(-c4ccc(C)cc4)o3)cc2)cc1` yielded an inhibition of 5.16%.
In the case of `O=c1c2ccccc2oc2nc(C3CCCCC3)n(Cc3ccco3)c(=O)c12`, the inhibition is reported as 78.7% (active).
In the case of `N#Cc1ccsc1NC(=O)CN1CCCCC1`, the inhibition is reported as 3.25%.
In the case of `O=C(Cc1ccccc1)N/N=C/c1ccc(Cl)cc1Cl`, the inhibition is reported as 24.5%.
For `Cc1cc(C)n(-c2c(F)c(F)c(COC(=O)c3ccccc3)c(F)c2F)n1`, the inhibition was 25.1%.
For `Cc1ccc2cccc(S(=O)(=O)N3CCN(c4ccccc4F)CC3)c2n1`, the inhibition was 37.7% (active).
`CC(=C1C(=O)c2ccccc2C1=O)N1CCN(c2ccccn2)CC1` gave an inhibition of 2.92%.
With `Cc1n[nH]c(=S)n1/N=C/c1ccc(Br)o1` the inhibition was 49.4% (active).
With `Cc1ccc(C(=O)Nc2ccc3c(c2)OCO3)cc1S(=O)(=O)N1CCCCC1` the inhibition was 16.4%.
`NC(=O)c1nsc(C(=O)N(CC(=O)NCc2ccc(F)cc2)Cc2ccco2)c1N` gave an inhibition of -18.4%.
With `O=C(Nc1cccc2ncccc12)c1ccc(-c2ccc(Cl)cc2Cl)o1` the inhibition was 37.2% (active).
Work on `COC(=O)c1ccccc1NC(=O)CN(Cc1ccc(Cl)cc1)S(C)(=O)=O` yielded an inhibition of 20.7%.
Work on `CCOc1c2ccc(C(=O)NCc3ccc(OC(F)(F)F)cc3)cc2nn1C` yielded an inhibition of -2.75%.
In the case of `COc1cccc(/C=N/NC(=O)c2cccc([N+](=O)[O-])c2)c1OS(=O)(=O)c1ccc(C)cc1`, the inhibition is reported as 6.93%.
With `COc1ccc(Cc2nnc(SCC(=O)c3cccc([N+](=O)[O-])c3)n2C)cc1` the inhibition was 3.08%.
In the case of `Cc1ccccc1C(OCC(O)CN1CCCCC1CCO)c1ccccc1` (configuration not stated), the inhibition is reported as 30.4% (active).
For `Cc1c(Br)cc(C(=O)N2CCCCCC2)c(C)c1C`, the inhibition was 38.8% (active).
Work on `O=C(NC1CC1)c1ccc2c(c1)NC(=O)c1ccccc1S2` yielded an inhibition of -5.47%.
